Experimental data published in PubChem BioAssay (NCATS).
Inconclusive results are not listed. Active and inactive are the calls of the source. The call rests on the fitted dose curve; in most records, active means well fitted inhibition curve with a large enough effect; inconclusive means small, poorly fitted or top-dose-only effect; inactive means flat fitted curve, though single readings scatter.

Experiments:
CRL-7250 = normal cell line; experiment: Cytotoxic Profiling of Annotated Libraries Using Quantitative High-Throughput Screening (AID 1296008); details: Five cell lines viability, CellTiter-Glo ATP luminescence, 48-72 h; max response: stronger effect = lower value; on max response: on the % scale 0 is the no-effect control and ±100 the full control effect
Procedure, shortened: (§1)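 Cells exposed to compounds for 48 or 72 hr at 37 degrees Celsius. Viability read as ATP-coupled luminescence with CellTiter-Glo after 10 min at room temperature.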

HEK293 = experiment: as above; details: Five cell lines viability, CellTiter-Glo ATP luminescence, 48-72 h; max response: stronger effect = lower value
Procedure, shortened: as §1

HaCat [1] = experiment: as above; details: Five cell lines viability, CellTiter-Glo ATP luminescence, 48-72 h; max response: stronger effect = lower value
Procedure, shortened: as §1

NIH3T3 = experiment: as above; details: Five cell lines viability, CellTiter-Glo ATP luminescence, 48-72 h; max response: stronger effect = lower value
Procedure, shortened: as §1

HACAT [2] = experiment: qHTS assay to identify novel small-molecules to repurpose for Merkel cell carcinoma treatment (AID 1296009); details: MCC and control cell lines, CellTiter-Glo viability, 72 h; at 44.8 µM (top of the series) unless noted
Procedure, shortened: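 CellTiter-Glo luminescence after 72 hr compound exposure at 37 degree celsius gave cell viability. Libraries NPC and MIPE were run as 8- and 11-point dose responses; RLUs normalized to DMSO (negative) and no-cell (cytotoxicity) controls.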

Measured: max response
Further: nearly all actives have a fitted effect of over 60% in size.

Cc1ccc(C(=O)Oc2ccc(C(O)CNC(C)(C)C)cc2OC(=O)c2ccc(C)cc2)cc1 (stereo not given)
inactive: CRL-7250 -6.97% | HEK293 1.15% | HaCat [1] | NIH3T3 | HACAT [2]

CCOC(=O)C(=O)CCc1ccccc1
inactive: CRL-7250 -13.2% | HEK293 4.19% | HaCat [1] | NIH3T3 -3.41% | HACAT [2]

COC(=O)c1cc(Cl)ccc1OC
inactive: CRL-7250 -7.71% | HEK293 | HaCat [1] | NIH3T3 | HACAT [2]

NS(=O)(=O)c1cc(C(=O)NN2C[C@H]3[C@H]4CCC(C4)[C@H]3C2)ccc1Cl
inactive: CRL-7250 | HEK293 4.38% | HaCat [1] | NIH3T3 | HACAT [2]

CC(=O)N1CCN(c2ccc(O)cc2)CC1
inactive: CRL-7250 -1.56% | HEK293 -2.95% | HaCat [1] | NIH3T3 | HACAT [2]

CN1Cc2cc(C(=O)N3CCC(C4CCNCC4)CC3)ccc2N[C@@H](CC(=O)O)C1=O
inactive: CRL-7250 -4.04% | HEK293 -1.55% | HaCat [1] | NIH3T3 1.44% | HACAT [2]

Cc1cccc(C)c1NC(=O)c1ccc(N)cc1
inactive: CRL-7250 -0.144% | HEK293 -2.32% | HaCat [1] | NIH3T3 | HACAT [2]

COC(=O)/C=C\C(=O)OC
inactive: CRL-7250 -5.33% | HEK293 | HaCat [1] | NIH3T3 | HACAT [2]

Cc1cccc(OCC(O)CNC(C)(C)C)c1C (stereo not given)
inactive: CRL-7250 -7.39% | HEK293 -11.8% | HaCat [1] | NIH3T3 0.115% | HACAT [2]

CC(C)OP(=O)(CP(=O)(OC(C)C)OC(C)C)OC(C)C
inactive: CRL-7250 -7.87% | HEK293 -0.755% | HaCat [1] | NIH3T3 -2.18% | HACAT [2]

CO/N=C(\C(=O)O)c1csc(NC(=O)CCl)n1
inactive: CRL-7250 | HEK293 -4.55% | HaCat [1] | NIH3T3 | HACAT [2]

CCOC(=O)C(O)c1ccccc1 (stereo not given)
inactive: CRL-7250 | HEK293 | HaCat [1] | NIH3T3 0.37% | HACAT [2]

NCC[C@H](O)C(=O)N[C@@H]1C[C@H](N)[C@@H](O[C@H]2O[C@H](CN)[C@@H](O)[C@H](O)[C@@H]2O)[C@H](O)[C@@H]1O[C@H]1O[C@H](CO)[C@@H](O)[C@H](N)[C@@H]1O
inactive: CRL-7250 -2.25% | HEK293 -4.69% | HaCat [1] | NIH3T3 -2.83% | HACAT [2] inactive [at 0.588 µM]

CCn1ccc(NS(=O)(=O)c2ccc(N)cc2)nc1=O
inactive: CRL-7250 4.48% | HEK293 -20.6% | HaCat [1] | NIH3T3 | HACAT [2]

COc1cc2c(cc1OC)C(=O)CC2
inactive: CRL-7250 | HEK293 3.36% | HaCat [1] | NIH3T3 | HACAT [2]

CCCc1ncc(C(=O)O)s1
inactive: CRL-7250 -9.12% | HEK293 4.41% | HaCat [1] | NIH3T3 | HACAT [2]

O=C(O)c1cn(C2CC2)c2cc(Cl)c(F)cc2c1=O
inactive: CRL-7250 | HEK293 -5.06% | HaCat [1] | NIH3T3 | HACAT [2]

COc1ccccc1N1CCN(CC(O)COc2cc(OC)c(OC)c(OC)c2)CC1 (stereo not given)
inactive: CRL-7250 | HEK293 2.4% | HaCat [1] | NIH3T3 -5.07% | HACAT [2]

C[C@@H]1CCC[C@H](C)N1CCCC(O)(c1ccccc1)c1ccccn1 (stereo not given in full)
inactive: CRL-7250 3.63% | HEK293 -3.44% | HaCat [1] | NIH3T3 -1.21% | HACAT [2]

COc1ccc(CCC(C)=O)cc1
inactive: CRL-7250 -2.07% | HEK293 | HaCat [1] | NIH3T3 | HACAT [2]

C=C(C)C(=O)OCC(O)CO (stereo not given)
inactive: CRL-7250 4.35% | HEK293 -5.25% | HaCat [1] | NIH3T3 4.75% | HACAT [2]

COCCc1ccccn1
inactive: CRL-7250 -7.75% | HEK293 -0.362% | HaCat [1] | NIH3T3 | HACAT [2]

CCCCCCCC(=O)[O-].CCCCCCCC(=O)[O-].[Zn+2]
inactive: CRL-7250 -4.35% | HEK293 -2.75% | HaCat [1] | NIH3T3 4.51% | HACAT [2]

CCN(CC)C(=O)C1CN2CCc3cc(OC)c(OC)cc3C2CC1OC(C)=O (stereo not given)
inactive: CRL-7250 -9.43% | HEK293 | HaCat [1] | NIH3T3 -5.34% | HACAT [2]

CCCC(=O)Nc1ccc(O)c(C(C)=O)c1
inactive: CRL-7250 -0.565% | HEK293 | HaCat [1] | NIH3T3 3.73% | HACAT [2]

COC(=O)/C=C(/C)N
inactive: CRL-7250 -6.42% | HEK293 | HaCat [1] | NIH3T3 | HACAT [2]

Cc1oc(=O)oc1COC(=O)[C@@H]1N2C(=O)[C@@H](NC(=O)[C@H](N)c3ccccc3)[C@H]2SC1(C)C
inactive: CRL-7250 -5.05% | HEK293 -0.753% | HaCat [1] | NIH3T3 -3.48% | HACAT [2]
